From PubChem BioAssay
PKM2 act: increases activity of human pyruvate kinase M2; P14618; 260,000 tested, 0.34% active; Potency, µM (highest dose often 57.5 µM), for the others: at the highest dose activation, hits mostly activators; purified PKM2, Kinase-Glo ATP luminescence, activation; response scale: 0% is enzyme alone, no compound; further: potency means the concentration at half of the fitted maximal effect; nearly all actives have a fitted effect of over 55% in size
Target sequence (P14618 whole entry, looked up): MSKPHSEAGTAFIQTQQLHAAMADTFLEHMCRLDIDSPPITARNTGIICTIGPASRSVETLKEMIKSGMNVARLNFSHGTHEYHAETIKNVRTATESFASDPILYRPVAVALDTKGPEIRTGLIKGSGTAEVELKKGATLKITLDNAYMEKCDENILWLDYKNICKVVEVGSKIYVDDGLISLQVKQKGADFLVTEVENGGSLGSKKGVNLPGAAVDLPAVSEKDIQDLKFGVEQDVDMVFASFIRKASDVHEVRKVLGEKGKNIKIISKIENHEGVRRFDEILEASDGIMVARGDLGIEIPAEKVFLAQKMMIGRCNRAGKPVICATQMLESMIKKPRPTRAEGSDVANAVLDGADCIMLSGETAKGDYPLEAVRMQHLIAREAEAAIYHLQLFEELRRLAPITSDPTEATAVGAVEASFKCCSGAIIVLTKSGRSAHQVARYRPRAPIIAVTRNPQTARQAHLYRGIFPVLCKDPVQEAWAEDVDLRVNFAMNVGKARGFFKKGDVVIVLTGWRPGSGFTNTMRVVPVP
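hPK-M2, >95% pure; 0.1 mM ADP / 0.5 mM PEP final; imidazole pH7.2 buffer w/ 7 mM MgCl2, 50 mM KCl; 1 h RT; Kinase-Glo lum. Intermediate enzyme activity for dual inhibitor/activator qHTS.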
GLS inh: inhibitors of human glutaminase (GLS) | O94925 | GLS enzymatic activity, qHTS titration | Potency, µM (top dose mostly 45.5 µM), for the others: top-dose activity change, negative = inhibition, actives largely listed as inhibitors | 410,000 tested, 0.21% active | AID 624170; further: potency means the concentration at half of the fitted maximal effect
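hKGA; 45 mM KH2PO4 pH 8.2 + 0.02% Tween-20; cpd via pin tool; 1 mM Gln soln; GluOx/HRP/Amplex Red; RT 30 min; fluor. t0 & final.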
mIDH1 inhibitor: inhibitors of human mutant IDH1 R132H; O75874; IDH1-R132H enzyme, NADPH consumption, diaphorase/resazurin fluorescence; Potency, µM (titrated, usually from 76.6 µM), for inactives: at the highest dose activity change, negative = inhibition, actives largely listed as inhibitors; 390,000 tested, 0.093% active; AID 602179; further: potency means the concentration at half of the fitted maximal effect; nearly all actives have a fitted effect of over 65% in size
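IDH1-R132H (0.5 ug/mL) preincubated 30 min with compound, then NADPH (0.016 mM) and alpha-KG (2 mM) added; 80 min at RT, pH 7.5. Remaining NADPH coupled via diaphorase/resazurin to fluorescence (540/590 nm); concentration-response curves normalized to no-enzyme control.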
TrxR1 inh: rat TrxR1 inhibition; O89049; recombinant rTrxR1, NADPH fluorescence consumption, selenite substrate; Potency, µM (highest dose often 114 µM), without a hit: at the top dose activity change, negative = inhibition, hits mostly inhibitors; 390,000 tested, 1% active; AID 588453; further: potency means the concentration at half of the fitted maximal effect; nearly all actives have a fitted effect of over 65% in size
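Rat TrxR1 (90 nM in the dispensed reagent) was pre-reduced with 400 uM NADPH for 5 min at room temperature, then incubated with compound for 15 min. After 400 uM selenite was added, NADPH fluorescence (Ex 340/Em 450 nm) was followed for 8 min.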
LDHA inh: blocks human lactate dehydrogenase A | P00338 | purified LDHA, NADH/diaphorase-resazurin fluorescence; hits give low values | activity change, % (values are at about 110 or 230 µM) | 480,000 tested, 0.15% active; in the data active means activity change below about -30%; inconclusive means mostly about -25% to -30%;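 further: plate controls were DMSO wells for no effect and wells without enzyme for full effect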
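Human LDH5 at 2 nM final in Tris HCl pH 7.4 with 0.06 mM NADH and 0.2 mM pyruvate, reacted 5 minutes at room temperature. Remaining NADH coupled via diaphorase/resazurin; resorufin fluorescence read at 0 and 20 minutes, normalized to enzyme-free and DMSO wells.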
TrxR1 substrate: is turned over as a substrate by rat TrxR1; O89049; purified TrxR1 substrate turnover, NADPH consumption readout; Potency, µM (top dose mostly 114 µM), for the others: at the highest dose activity change, negative = substrate turnover; 390,000 tested, 0.01% active; AID 588456; further: potency means the concentration at half of the fitted maximal effect; nearly all actives have a fitted effect of over 50% in size
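Rat TrxR1, dispensed at 90 nM, was prereduced with 400 uM NADPH (final) for 5 min at ~22 deg C, then incubated with compound 15 min before 400 uM selenite. A first-read NADPH fluorescence drop versus no-compound background flagged substrates.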
The depositor's hits bear a star; u = inconclusive; x = no result shown; [ ] = remark or other dose. Sampled rows, rich in hits. Any-hit rate of the full collection: about 1.4%. Unless noted, the call rests on the fitted dose curve; in most records, active means well fitted curve in the direction sought with a large enough effect; inconclusive means small, poorly fitted or top-dose-only effect, or another doubt; inactive means no such curve, though single readings can be large; an effect the other way counts as inactive or inconclusive. Unless noted, on the % scale 0 is the no-effect control and ±100 the full control effect.

SMILES	PKM2 act	GLS inh	mIDH1 inhibitor	TrxR1 inh	LDHA inh	TrxR1 substrate
COCCn1c(Cc2c(Cl)cccc2Cl)n[nH]c1=S	x	x	x	x	-3	x
CCCCN(C)C(=O)c1ccc2nc(C)c(C)nc2c1	x	x	x	x	2	x
O=[N+]([O-])c1c(Nc2ccccn2)cc(Cl)c2nonc12	26%	0%	1%	1.3µM*	36	-12%
CC(OC(=O)C12CC3CC(CC(C3)C1)C2)C(N)=O (stereo not given)	x	x	x	x	-2	x
CN(C)c1ccc(C(=O)Oc2cc(O/N=[N+](\[O-])N(C)C)c([N+](=O)[O-])cc2[N+](=O)[O-])cc1	x	x	x	-15%	10	-5%
O=c1c2ccccc2c(-c2cccc(C(F)(F)F)c2)nn1-c1ccccc1	-1%	-5%	9%	10%[57.1 µM]	7	-20%[57.1 µM]
Cc1c(C(=O)NNC(=O)Nc2ccc([N+](=O)[O-])cc2)oc2ccccc12	-4%	17%	-18%	16%	-44*	0%
COc1cccc(NC(=O)CN(C)C(=O)c2cccc(S(=O)(=O)N3CCc4ccccc43)c2)c1	x	x	x	x	4	x
CC(C)(C)c1n[nH]c(=S)n(/N=C/c2cccs2)c1=O	2%	-5%	6%	-17%	-8	-7%
Cc1ccc(/C=C2/Sc3ccc(C(=O)NCc4ccccn4)cc3NC2=O)cc1	x	18µM*	8%	30%	-5	8%
Cc1cccc(C)c1Nc1c(-c2ccc(O)cc2)nc2sccn12	x	27%	u	2%	3	-1%
COC(=O)c1ccc(C)c(NC(=O)COC(=O)c2ccc(OC)cc2)c1	x	x	x	x	-6	x
CC(=O)Nc1ccc(Sc2ccc([N+](=O)[O-])o2)cc1	x	-15%	15%	4.5µM*	-2	-1%
CCN(C(=O)CSc1nnc(-c2cc(OC)c(OC)c(OC)c2)o1)c1ccccc1	x	-11%	-4%	45µM*	-1	-8%
O=C(OCc1c(F)cccc1Cl)c1ccc(C2Nc3ccccc3S(=O)(=O)N2)cc1 (stereo not given)	x	x	x	x	-8	x
NC1=C(Cl)C(=O)c2ccccc2C1=O	x	5%	-4%	13µM*	5	-10%
COC1=C(OC)C(=O)C(CCCCCCCCCCO)=C(C)C1=O	1%	0%	x	x	x	x
O=C(CCc1ncc(-c2c(F)cccc2F)o1)N1CCN(c2ccc(F)cc2)CC1	x	x	x	x	0	x
Cc1ccc(CNC(=O)c2cn(C3CCCCC3)c(=O)c3c2c2ccccc2n3C)o1	u	16%	-2%	4µM*	-2	12%
COc1ccc(C(=O)/C=C/c2cc(C(=O)O)cc3c2OCOC3)c(O)c1	-5%	-14%	0%	u	-2	-14%
COc1ccc(N(Cc2cc(=O)[nH]c3ccccc23)C(=O)CCl)cc1	7%	3%	-5%	6.3µM*	-6	7%
COc1ccc(-c2csc3nc(-c4cccnc4)nc(N4CCC(C(N)=O)CC4)c23)cc1OC	5%	23%	u	-13%	-11	-4%
CC(=O)N1C=Cc2ccccc2C1CC(=O)Nc1ccc(S(=O)(=O)N2CCCCCC2)cc1 (stereo not given)	x	x	x	x	13	x
O=c1oc2ccccc2c(Cl)c1CN1CCCCC1	3%	11%	-5%	3.2µM*	-12	6%
Cc1ccc(-c2nn3c(C)nnc3s2)cc1NC(=O)c1ccc(-c2cccc(Cl)c2)o1	-2%	-24%	4%	35µM*	-8	-5%
SMILES	PKM2 act	GLS inh	mIDH1 inhibitor	TrxR1 inh	LDHA inh	TrxR1 substrate
COC(=O)c1cscc1S(=O)(=O)Cc1ccccc1	-1%	10%	0%	20µM*	-8	0%
Fc1ccc(NC(=S)Nc2nccs2)cc1	-5%	0%	3%	7.9µM*	-2	1%
Cc1ccc(S(=O)(=O)Nc2ccc(-c3nnc(SCC#N)n3C)cc2)cc1	20µM*	5%	0%	-15%[57.1 µM]	-4	-5%
Cc1ccc(NC(=O)C(=O)c2c[nH]c3ccccc23)cc1Cl	x	x	x	x	4	x
CC1CCN(C(=O)C(=O)N2CCN(c3nc(-c4ccco4)c4c(c3C#N)CC(C)(C)OC4)CC2)CC1	x	x	x	x	14	x
CSc1nc2ccc(NS(=O)(=O)c3ccc4c(c3)OCCO4)cc2s1	16µM*	16%	4%	-17%	3	-13%
Cc1nc([N+](=O)[O-])c(Br)n1CC(=O)c1cccc([N+](=O)[O-])c1	-2%	9%	1%	7.1µM*	-6	-3%[57.1 µM]
CCCCNS(=O)(=O)c1ccc2nc(SCC(=O)c3ccc(C#N)cc3)[nH]c2c1	22µM*	-2%	8%	10%	-1	0%
Cc1ccc(NS(=O)(=O)c2cc3c4c(cccc4c2)C(=O)NC3=O)cc1	1%	0%	5%	9%[57.1 µM]	-5	0%[57.1 µM]
COC(=O)N1C(=O)[C@](c2ccsc2)(C(C)C)N1C(=O)OC	-1%	11%	-8%	25µM*	1	5%
Cc1ncc(-c2ccc(S(=O)(=O)Nc3cccc(Cl)c3C)cc2)o1	x	x	x	x	-31*	x
CCCCSc1nnc(NC(=O)c2cc(=O)c3ccccc3o2)s1	x	x	x	x	4	x
Cc1c(NC(=O)c2nn(CCO)c(=O)c3ccccc23)c(=O)n(-c2ccccc2)n1C	x	x	x	x	4	x
COc1ccccc1CNS(=O)(=O)c1ccc2[nH]cc(C(=O)O)c(=O)c2c1	1%	u	7%	7%[57.1 µM]	-56*	-10%
Cc1ccc(C)c(OCC(O)Cn2nc(-c3ccco3)oc2=O)c1C (stereo not given)	x	x	x	x	5	x
Cc1ccc(OCC(=O)NC(CC(C)C)C(=O)N(C)C)cc1 (stereo not given)	x	x	x	x	4	x
CCOC(=O)CSc1nnc(C)c(=O)[nH]1	-2%	16%	6%	-13%	-6	-2%
CCN(CC)C(=O)CC(C#N)(CC(=O)N(CC)CC)c1nc2ccccc2s1	x	x	x	x	1	x
Cc1ccc(C(O)(C(=O)NN)c2ccc(C)cc2)cc1	x	x	x	x	4	x
Clc1cccc(OCCN2CCOCC2)c1	2%	1%	-5%	-10%	-34*	-3%
Cc1cc(C)c2nc(SCC(=O)Nc3sccc3C(N)=O)cc(C)c2c1	x	x	x	x	3	x
NS(=O)(=O)C#Cc1ccccc1	x	x	x	4.7µM*	x	20%[57.1 µM]
O=C(/C=C/c1ccccc1Cl)c1ccccc(=O)c1O	20%	-3%	0%	35µM*	1	-7%
NC(=O)c1cc[n+](CC2=C(C(=O)O)N3C(=O)[C@@H](NC(=O)[C@@H](c4ccccc4)S(=O)(=O)[O-])[C@H]3SC2)cc1	x	x	x	45µM*	-5	13%[57.1 µM]
Oc1c(C(c2ccc(Cl)cc2)N2CCCC2)cc(Cl)c2cccnc12 (stereo not given)	0%	10%	0%	50µM*	5	1%[57.1 µM]
